# Experimental data taken from the supplement of paper PMC4466140.
# Tests used:
# Experiment in all cases: SPOT peptide array binding signal intensity (averaged, normalized) (arbitrary units (background-subtracted, floor 0; scale differs between SH3 domains)); higher = stronger binding of the SH3 domain to the peptide
# AgAbp1 = target: AgAbp1
# In short: (§1)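 Detection of bound protein relied on anti-GST antibody, an HRP anti-mouse secondary and luminol, with imaging and quantification in Genespotter. The bound protein was GST-fused SH3 domains from four yeast species, incubated at 10 μg/ml overnight at 4°C in TBS-based blocking buffer on cellulose membranes carrying synthetic 15-mer peptides with cysteines replaced by serines. Binding signal is normalized, background-subtracted spot intensity averaged over replicates, in arbitrary units that differ between domains.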
# AgBbc1 = target: AgBbc1
# In short: as §1
# AgBem1-D1 = target: AgBem1-D1
# In short: as §1
# AgBzz1-D1 = target: AgBzz1-D1
# In short: as §1
# AgBzz1-D2 = target: AgBzz1-D2
# In short: as §1
# AgCyk3 = target: AgCyk3
# In short: as §1
# AgFus1 = target: AgFus1
# In short: as §1
# AgHof1 = target: AgHof1
# In short: as §1
# AgHse1 = target: AgHse1
# In short: as §1
# AgLsb1 = target: AgLsb1
# In short: as §1
# AgLsb4 = target: AgLsb4
# In short: as §1
# AgMyo5 = target: AgMyo5
# In short: as §1
# AgNbp2 = target: AgNbp2
# In short: as §1
# AgRvs167 = target: AgRvs167
# In short: as §1
# AgSho1 = target: AgSho1
# In short: as §1
# AgSla1-D1-D2 = target: AgSla1-D1-D2
# In short: as §1
# AgSla1-D3 = target: AgSla1-D3
# In short: as §1
# CaAbp1-D1 = target: CaAbp1-D1
# In short: as §1
# CaAbp1-D2 = target: CaAbp1-D2
# In short: as §1
# CaBbc1 = target: CaBbc1
# In short: as §1
# CaBem1-D1 = target: CaBem1-D1
# In short: as §1
# CaBzz1-D1 = target: CaBzz1-D1
# In short: as §1
# CaBzz1-D2 = target: CaBzz1-D2
# In short: as §1
# CaCyk3 = target: CaCyk3
# In short: as §1
# CaFus1 = target: CaFus1
# In short: as §1
# CaHof1 = target: CaHof1
# In short: as §1
# CaHse1 = target: CaHse1
# In short: as §1
# CaLsb1 = target: CaLsb1
# In short: as §1
# CaLsb4 = target: CaLsb4
# In short: as §1
# CaMyo5 = target: CaMyo5
# In short: as §1
# CaNbp2 = target: CaNbp2
# In short: as §1
# CaRvs167 = target: CaRvs167
# In short: as §1
# CaRvs167-3 = target: CaRvs167-3
# In short: as §1
# CaSho1 = target: CaSho1
# In short: as §1
# CaSla1-D1-D2 = target: CaSla1-D1-D2
# In short: as §1
# CaSla1-D3 = target: CaSla1-D3
# In short: as §1
# ScAbp1 = target: ScAbp1
# In short: as §1
# ScBbc1 = target: ScBbc1
# In short: as §1
# ScBem1-D1 = target: ScBem1-D1
# In short: as §1
# ScBzz1-D1 = target: ScBzz1-D1
# In short: as §1
# ScBzz1-D2 = target: ScBzz1-D2
# In short: as §1
# ScCyk3 = target: ScCyk3
# In short: as §1
# ScFus1 = target: ScFus1
# In short: as §1
# ScHof1 = target: ScHof1
# In short: as §1
# ScHse1 = target: ScHse1
# In short: as §1
# ScLsb1 = target: ScLsb1
# In short: as §1
# ScLsb2 = target: ScLsb2
# In short: as §1
# ScLsb3 = target: ScLsb3
# In short: as §1
# ScLsb4 = target: ScLsb4
# In short: as §1
# ScMyo3 = target: ScMyo3
# In short: as §1
# ScMyo5 = target: ScMyo5
# In short: as §1
# ScNbp2 = target: ScNbp2
# In short: as §1
# ScPex13 = target: ScPex13
# In short: as §1
# ScRvs167 = target: ScRvs167
# In short: as §1
# ScSho1 = target: ScSho1
# In short: as §1
# ScSla1-D1-D2 = target: ScSla1-D1-D2
# In short: as §1
# ScSla1-D3 = target: ScSla1-D3
# In short: as §1
# SpAbp1-D1 = target: SpAbp1-D1
# In short: as §1
# SpBbc1 = target: SpBbc1
# In short: as §1
# SpBzz1-D1 = target: SpBzz1-D1
# In short: as §1
# SpBzz1-D2 = target: SpBzz1-D2
# In short: as §1
# SpCyk3 = target: SpCyk3
# In short: as §1
# SpHof1 = target: SpHof1
# In short: as §1
# SpHof1-2 = target: SpHof1-2
# In short: as §1
# SpHof1-3 = target: SpHof1-3
# In short: as §1
# SpHse1 = target: SpHse1
# In short: as §1
# SpLsb1 = target: SpLsb1
# In short: as §1
# SpLsb4 = target: SpLsb4
# In short: as §1
# SpMyo1 = target: SpMyo1
# In short: as §1
# SpNbp2 = target: SpNbp2
# In short: as §1
# SpPex13 = target: SpPex13
# In short: as §1
# SpRvs167 = target: SpRvs167
# In short: as §1
# SpSla1-D1-D2 = target: SpSla1-D1-D2
# In short: as §1
# SpSla1-D3 = target: SpSla1-D3
# In short: as §1
binder,measurement,setting,value
RTIRKLPLMSLSEYF,SPOT peptide array binding signal intensity,AgAbp1,7.5
same,SPOT peptide array binding signal intensity,AgBbc1,14.5
same,SPOT peptide array binding signal intensity,AgBem1-D1,106
same,SPOT peptide array binding signal intensity,AgBzz1-D1,8
same,SPOT peptide array binding signal intensity,AgBzz1-D2,21
same,SPOT peptide array binding signal intensity,AgCyk3,0.5
same,SPOT peptide array binding signal intensity,AgFus1,345
same,SPOT peptide array binding signal intensity,AgHof1,34.5
same,SPOT peptide array binding signal intensity,AgHse1,356
same,SPOT peptide array binding signal intensity,AgLsb1,≤ 0
same,SPOT peptide array binding signal intensity,AgLsb4,61.5
same,SPOT peptide array binding signal intensity,AgMyo5,0.25
same,SPOT peptide array binding signal intensity,AgNbp2,379
same,SPOT peptide array binding signal intensity,AgRvs167,3
same,SPOT peptide array binding signal intensity,AgSho1,122
same,SPOT peptide array binding signal intensity,AgSla1-D1-D2,46
same,SPOT peptide array binding signal intensity,AgSla1-D3,8
same,SPOT peptide array binding signal intensity,CaAbp1-D1,285
same,SPOT peptide array binding signal intensity,CaAbp1-D2,123
same,SPOT peptide array binding signal intensity,CaBbc1,42.5
same,SPOT peptide array binding signal intensity,CaBem1-D1,66.5
same,SPOT peptide array binding signal intensity,CaBzz1-D1,82.5
same,SPOT peptide array binding signal intensity,CaBzz1-D2,63.5
same,SPOT peptide array binding signal intensity,CaCyk3,59
same,SPOT peptide array binding signal intensity,CaFus1,942
same,SPOT peptide array binding signal intensity,CaHof1,≤ 0
same,SPOT peptide array binding signal intensity,CaHse1,121
same,SPOT peptide array binding signal intensity,CaLsb1,4.5
same,SPOT peptide array binding signal intensity,CaLsb4,282
same,SPOT peptide array binding signal intensity,CaMyo5,6
HVRRSILALPLGVLL,SPOT peptide array binding signal intensity,AgAbp1,8
same,SPOT peptide array binding signal intensity,AgBbc1,2.75
same,SPOT peptide array binding signal intensity,AgBem1-D1,39
same,SPOT peptide array binding signal intensity,AgBzz1-D1,≤ 0
same,SPOT peptide array binding signal intensity,AgBzz1-D2,2.5
same,SPOT peptide array binding signal intensity,AgCyk3,1
same,SPOT peptide array binding signal intensity,AgFus1,605
same,SPOT peptide array binding signal intensity,AgHof1,22.8
same,SPOT peptide array binding signal intensity,AgHse1,325
same,SPOT peptide array binding signal intensity,AgLsb1,61.5
same,SPOT peptide array binding signal intensity,AgLsb4,201
same,SPOT peptide array binding signal intensity,AgMyo5,≤ 0
same,SPOT peptide array binding signal intensity,AgNbp2,57
same,SPOT peptide array binding signal intensity,AgRvs167,0.5
same,SPOT peptide array binding signal intensity,AgSho1,64
same,SPOT peptide array binding signal intensity,AgSla1-D1-D2,6
same,SPOT peptide array binding signal intensity,AgSla1-D3,5
same,SPOT peptide array binding signal intensity,CaAbp1-D1,120
same,SPOT peptide array binding signal intensity,CaAbp1-D2,85
same,SPOT peptide array binding signal intensity,CaBbc1,10
same,SPOT peptide array binding signal intensity,CaBem1-D1,10
same,SPOT peptide array binding signal intensity,CaBzz1-D1,21
same,SPOT peptide array binding signal intensity,CaBzz1-D2,22
same,SPOT peptide array binding signal intensity,CaCyk3,3
same,SPOT peptide array binding signal intensity,CaFus1,2060
same,SPOT peptide array binding signal intensity,CaHof1,≤ 0
same,SPOT peptide array binding signal intensity,CaHse1,25
same,SPOT peptide array binding signal intensity,CaLsb1,0.25
same,SPOT peptide array binding signal intensity,CaLsb4,47
same,SPOT peptide array binding signal intensity,CaMyo5,5.25
same,SPOT peptide array binding signal intensity,CaNbp2,450
same,SPOT peptide array binding signal intensity,CaRvs167,16.8
same,SPOT peptide array binding signal intensity,CaRvs167-3,7.75
same,SPOT peptide array binding signal intensity,CaSho1,439
same,SPOT peptide array binding signal intensity,CaSla1-D1-D2,≤ 0
same,SPOT peptide array binding signal intensity,CaSla1-D3,25
same,SPOT peptide array binding signal intensity,ScAbp1,22
same,SPOT peptide array binding signal intensity,ScBbc1,≤ 0
same,SPOT peptide array binding signal intensity,ScBem1-D1,10
same,SPOT peptide array binding signal intensity,ScBzz1-D1,12.5
same,SPOT peptide array binding signal intensity,ScBzz1-D2,3.5
same,SPOT peptide array binding signal intensity,ScCyk3,56
same,SPOT peptide array binding signal intensity,ScFus1,522
same,SPOT peptide array binding signal intensity,ScHof1,1.5
same,SPOT peptide array binding signal intensity,ScHse1,772
same,SPOT peptide array binding signal intensity,ScLsb1,5.5
same,SPOT peptide array binding signal intensity,ScLsb2,≤ 0
same,SPOT peptide array binding signal intensity,ScLsb3,182
same,SPOT peptide array binding signal intensity,ScLsb4,15.5
same,SPOT peptide array binding signal intensity,ScMyo3,≤ 0
same,SPOT peptide array binding signal intensity,ScMyo5,≤ 0
same,SPOT peptide array binding signal intensity,ScNbp2,114
same,SPOT peptide array binding signal intensity,ScPex13,≤ 0
same,SPOT peptide array binding signal intensity,ScRvs167,22.2
same,SPOT peptide array binding signal intensity,ScSho1,1000
same,SPOT peptide array binding signal intensity,ScSla1-D1-D2,5
same,SPOT peptide array binding signal intensity,ScSla1-D3,2
same,SPOT peptide array binding signal intensity,SpAbp1-D1,124
same,SPOT peptide array binding signal intensity,SpBbc1,2
same,SPOT peptide array binding signal intensity,SpBzz1-D1,30
same,SPOT peptide array binding signal intensity,SpBzz1-D2,≤ 0
same,SPOT peptide array binding signal intensity,SpCyk3,3
same,SPOT peptide array binding signal intensity,SpHof1,49
same,SPOT peptide array binding signal intensity,SpHof1-2,8.5
same,SPOT peptide array binding signal intensity,SpHof1-3,180
same,SPOT peptide array binding signal intensity,SpHse1,508
same,SPOT peptide array binding signal intensity,SpLsb1,2
same,SPOT peptide array binding signal intensity,SpLsb4,73.5
same,SPOT peptide array binding signal intensity,SpMyo1,2.5
same,SPOT peptide array binding signal intensity,SpNbp2,194
same,SPOT peptide array binding signal intensity,SpPex13,≤ 0
same,SPOT peptide array binding signal intensity,SpRvs167,9.83
same,SPOT peptide array binding signal intensity,SpSla1-D1-D2,2
same,SPOT peptide array binding signal intensity,SpSla1-D3,1
VNIPSPSSSPPPIPK,SPOT peptide array binding signal intensity,SpBzz1-D2,≤ 0
same,SPOT peptide array binding signal intensity,SpCyk3,1
same,SPOT peptide array binding signal intensity,SpHof1,≤ 0
same,SPOT peptide array binding signal intensity,SpHof1-2,≤ 0
same,SPOT peptide array binding signal intensity,SpHof1-3,≤ 0
same,SPOT peptide array binding signal intensity,SpHse1,43
same,SPOT peptide array binding signal intensity,SpLsb1,≤ 0
same,SPOT peptide array binding signal intensity,SpLsb4,≤ 0
same,SPOT peptide array binding signal intensity,SpMyo1,1720
same,SPOT peptide array binding signal intensity,SpNbp2,≤ 0
same,SPOT peptide array binding signal intensity,SpPex13,1.5
same,SPOT peptide array binding signal intensity,SpRvs167,≤ 0
same,SPOT peptide array binding signal intensity,SpSla1-D1-D2,2
same,SPOT peptide array binding signal intensity,SpSla1-D3,2
